We go through 19 molecules from PubChem BioAssay (NCATS).

Several values for one entry are separate records, joined by “and”; a condition that tells them apart may be missing. Equal entries are not always repeated. Inconclusive results are not listed. Unmarked numbers belong to inactive results. Activity calls are given as the source filed them. Unless noted, calls follow the shape of the dose curve; as a rule, active = well fitted curve in the direction sought with a large enough effect in the repeat runs; inconclusive = weak or mixed curves; inactive = no such curve, though single readings can be large; an effect the other way counts as inactive or inconclusive.

The first assay is described as follows: qHTS for Activators of Parkin Expression: LOPAC Validation Assay (FLuc Reporter) (AID 720573; active = well fitted curve in the direction sought with a large enough effect; an effect the other way counts as inactive or inconclusive;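 also: 0% = DMSO and 100% = positive control compounds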). Conditions: Cell line, PRKN promoter firefly luciferase reporter, vehicle wells = 0, positive control = 100%; series mostly up to 46.1 µM. The procedure, abridged:
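Readout is FLuc luminescence from neuronal reporter cells (Parkin promoter, FLuc plus NLuc) after 24 h compound exposure in dose response. Values normalized to neutral DMSO and positive-control compounds.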
(In general: Quantitative high-throughput screening tests each substance at several concentrations.)
With `Cc1ncsc1CCCl`, the outcome was inactive.

In the case of `O=c1[nH]oc2c1CCNC2`, the molecule was classed as inactive.

In the case of `COc1ccc2c(c1OC)C(=O)O[C@H]2[C@@H]1c2cc3c(cc2CCN1C)OCO3`, the call was inactive.

With `CC(NC(C)(C)C)C(=O)c1cccc(Cl)c1` (stereo unspecified), the molecule was classed as inactive.

As for `CN1C(=O)CCS(=O)(=O)C1c1ccc(Cl)cc1` (stereo unspecified), the call was inactive.

For `CCC1(c2ccc(N)cc2)CCC(=O)NC1=O` (stereo unspecified), the molecule was called inactive.

As to `C=C(C)[C@H]1CN[C@H](C(=O)O)[C@H]1CC(=O)O`, the molecule was classed as inactive.

Consider `CC(C)N(CCC(C(N)=O)(c1ccccc1)c1ccccn1)C(C)C` (stereo unspecified), for which the outcome was inactive.

For `O=C(O)CCCc1ccc(N(CCCl)CCCl)cc1`, the result was inactive.

`O=C(CCCN1CCC2(CC1)C(=O)NCN2c1ccccc1)c1ccc(F)cc1`: the molecule was classed as inactive.

As for `CC(C)(C)NCC(O)c1ccccc1Cl` (stereo unspecified), the molecule was classed as inactive.

Regarding `CCCCC/C=C\C/C=C\C/C=C\C/C=C\CCCC(=O)NCC(=O)O`, the molecule was called inactive.

A further assay is described as follows: qHTS assay for small molecule agonists of the antioxidant response element (ARE) signaling pathway measured by Nrf2-dependant transcriptional activity (AID 720636). Also: % of control where 0% means no effect. The following applies: ARE-luc HepG2, Nrf2 luciferase reporter, 16 h; series mostly up to 92.4 µM. The procedure, abridged: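 Quantitative HTS format in HepG2 cells stably expressing an ARE-luciferase reporter; 16 hr compound treatment at 37 C, luciferase signal detected with ONE-Glo.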
As for `C[C@]12CCC(=O)C=C1CC[C@@H]1[C@@H]2CC[C@]2(C)C(=O)CC[C@@H]12`, the result was inactive.

Consider `COP(=S)(OC)SCN1C(=O)c2ccccc2C1=O`, for which the call was inactive.

For the molecule `C[C@]12CCC(=O)C=C1CC[C@@H]1[C@@H]2CC[C@@]2(C)[C@H]1CC[C@]2(C)O`, the outcome was inactive.

With `Oc1ccc(Cl)cc1`, the molecule was classed as inactive.

Take `O=C(O)CCCc1ccc(N(CCCl)CCCl)cc1`: the call was inactive.

With `CC1(C)C(C=C(Cl)Cl)C1C(=O)OC(C#N)c1cccc(Oc2ccccc2)c1` (stereo unspecified), the molecule was classed as inactive.

On to `Nc1ccccc1C(=O)O`, for which the molecule was classed as inactive.

A further assay is described as follows: qHTS assay for small molecule antagonists of the retinoid-related orphan receptor gamma (ROR-gamma) signaling pathway - cell viability counter screen (AID 720652).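 Also: CHO reporter cells with doxycycline-induced ROR-gamma expression; compound exposure lasted 16 hr before ATP read; % is scaled to controls: 0 for no effect and ±100 for the full control effect.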 The following applies: RORgamma reporter cell line viability counter screen; series mostly up to 92.2 µM. The procedure, abridged:
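CHO RORE-LUC/TET-ROR line, 1,000 cells/well, 37 C 5% CO2 5 hr; cpd or DMSO + doxycycline induction, 16 hr. CellTiter-Glo, 30 min RT, luminescence = ATP content.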
`C[C@]12CCC(=O)C=C1CC[C@@H]1[C@@H]2CC[C@]2(C)C(=O)CC[C@@H]12`: the molecule was called inactive.

As to `C[C@]12CCC(=O)C=C1CC[C@@H]1[C@@H]2CC[C@@]2(C)[C@H]1CC[C@]2(C)O`, the result was inactive.

Take `Oc1ccc(Cl)cc1`: the outcome was inactive.

Regarding `Nc1ccccc1C(=O)O`, the call was inactive.

The nature of another assay: qHTS assay for small molecule agonists of the antioxidant response element (ARE) signaling pathway measured by Nrf2-dependant transcriptional activity - cell viability counter screen (AID 720653). Also: % is scaled to controls: 0 for no effect and ±100 for the full control effect. Conditions: ARE-bla HepG2 viability, CellTiter-Glo ATP luminescence, 16 h; hits give low values. The procedure, abridged: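 Cytotoxicity counter screen: intracellular ATP quantified by CellTiter-Glo luminescence in the same ARE-bla HepG2 plates, after 16 h compound exposure and a 2 h beta-lactamase substrate step.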
With `C[C@]12CCC(=O)C=C1CC[C@@H]1[C@@H]2CC[C@]2(C)C(=O)CC[C@@H]12`, the max response was 3.62% and -13.2%.

On to `COP(=S)(OC)SCN1C(=O)c2ccccc2C1=O`, for which the max response was 3.01%.

Consider `C[C@]12CCC(=O)C=C1CC[C@@H]1[C@@H]2CC[C@@]2(C)[C@H]1CC[C@]2(C)O`, for which the max response is 11%.

As for `O=C1c2ccccc2C(=O)c2ccccc21`, the max response was -5.47%.

`Oc1ccc(Cl)cc1`: the max response is -5.13%.

Regarding `O=C(O)CCCc1ccc(N(CCCl)CCCl)cc1`, the max response was -0.747% and 2.01%.

Regarding `CC1(C)C(C=C(Cl)Cl)C1C(=O)OC(C#N)c1cccc(Oc2ccccc2)c1` (stereo unspecified), the max response was -2.42%.

For `Nc1ccccc1C(=O)O`, the max response was 1.19%.
